Experimental data published in the supplement of paper PMC8699584.
“And” between values parts separate entries of the source, which are not always exact repeats. Equal entries are not always repeated. Structures can show the parent of a compound that is named as a salt. ± gives the standard deviation of the averaged measurements.

test system: Molm13; experiment: cell viability relative to DMSO control (bortezomib = 0%); higher = less growth inhibition; details: 10 nM; 72 h
In short: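 Acute myeloid leukemia cells were plated at 1000 cells per well in 50 µL onto a 679-compound library of approved and investigational agents in 384-well plates and exposed to a single 10 nM dose for 72 h, in duplicate. Cell viability was measured by CellTiter-Glo luminescence on an EnVision reader. Readings were scaled to percentages by per-plate linear regression, with DMSO-treated cells set at 100% and positive-control-treated cells at 0%.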

| Structure (SMILES) | cell viability |
| --- | --- |
| O=S(=O)(NCCNC/C=C/c1ccc(Br)cc1)c1cccc2cnccc12 [H-89 (hydrochloride)] | 114 ± 19% |
| NC(=O)c1ccccc1Nc1ccnc(Nc2cccc(O)c2)n1 | 106 ± 34% |
| C[C@@H]1COCCN1c1cc(C2([S@](C)(=N)=O)CC2)nc(-c2cc[nH]c3nccc2-3)n1 | 114 ± 7.9% |
| CC(C)=CCc1cc2c(cc1O)oc(=O)c1c3ccc(O)cc3oc21 [Psoralidin] | 111 ± 27% |
| Nc1[nH]nc2nnc(-c3c(-c4ccccc4)nn4ccccc34)cc12 | 95.5 ± 1.6% |
| Cn1cnc(N)c2ncnc1-2 [3-Methyladenine (3-MA)] | 98.3 ± 1.7% |
| COc1cc(N2CCC(N3CCN(C)CC3)CC2)ccc1Nc1ncnc(Nc2ccccc2S(=O)(=O)C(C)C)n1 | 96.5 ± 3.9% |
| CC(C)=CCC[C@](C)(O[C@@H]1O[C@H](CO)[C@@H](O)[C@H](O)[C@H]1O)[C@H]1CC[C@]2(C)[C@@H]1[C@H](O)C[C@@H]1[C@@]3(C)CC[C@H](O)C(C)(C)[C@@H]3[C@@H](O[C@@H]3O[C@H](CO)[C@@H](O)[C@H](O)[C@H]3O[C@@H]3OC[C@@H](O)[C@H](O)[C@H]3O)C[C@]12C [Notoginsenoside R1] | 110 ± 13% |
| Cc1cnc(-c2cnc(NCCNc3ccc(C#N)cn3)nc2-c2ccc(Cl)cc2Cl)[nH]1 | 104% and 111% |
| C#Cc1cccc(Nc2ncnc3cc4c(cc23)OCCOCCOCCO4)c1 [Icotinib Hydrochloride] | 100 ± 4.9% |
| CCOC(=O)c1c2c3c(cccc3[nH]c1=O)C(=O)c1ccccc1-2 | 124 ± 7.7% |
| O.O.O.O.O=C([O-])CC(O)(CC(=O)[O-])C(=O)[O-].[Li+].[Li+].[Li+] [Lithium citrate tribasic tetrahydrate] | 109 ± 1.3% |
